We go through 1 sequence from article PMC7862700, “An all-to-all approach to the identification of sequence-specific readers for epigenetic DNA modifications on cytosine”.

Holding throughout (experiment): DAPPL (digital affinity profiling via proximity ligation, sequencing); 10 mM Tris-HCl pH 7.5, 50 mM NaCl, 1 mM DTT, 4% glycerol, room temperature, 30 min; GST-TFs on glutathione beads, 16-mer random dsDNA library, 0.1% formaldehyde crosslink after washing; high values mean tight binding
One assay deals with T1, FEV (Homo sapiens, UniProt Q99581 1-238).
T1 sequence: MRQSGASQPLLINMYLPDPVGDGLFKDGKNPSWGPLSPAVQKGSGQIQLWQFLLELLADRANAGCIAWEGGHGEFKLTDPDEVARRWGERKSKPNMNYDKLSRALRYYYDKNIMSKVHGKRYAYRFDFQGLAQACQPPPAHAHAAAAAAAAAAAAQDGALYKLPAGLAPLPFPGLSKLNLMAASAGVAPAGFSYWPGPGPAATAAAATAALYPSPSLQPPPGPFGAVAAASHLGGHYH
The following applies: protein: recombinant; tags: N-terminal GST; dsDNA, one strand shown. The method, boiled down: (§1)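 In yeast, human transcription factors were expressed with a GST fusion, then pulled down on glutathione beads and given DNA barcodes. Pooled with a tag-only sample, they were exposed to 200 nmole of a 16-mer random double-stranded DNA library (Tris/NaCl/DTT/glycerol buffer, room temperature, 30 min), washed, crosslinked with 0.1% formaldehyde, proximity-ligated using BsaI/T4 ligase for 1 h at 37 °C, PCR-amplified and read on an Illumina NextSeq500. Each hexamer's frequency of reads for a factor, divided by the matching frequency for the tag-only sample, gives the binding signal.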

For a further assay, the target named is ETV5 (Homo sapiens, UniProt P41161 1-510). The note with it: protein: recombinant; tags: N-terminal GST; dsDNA, one strand shown. In a few lines:
as §1

A further assay addresses HSF1 (Homo sapiens, UniProt Q00613 1-529). The note with it: protein: recombinant; tags: N-terminal GST; chain copies: 3; dsDNA, one strand shown. The method, boiled down: as §1
In a further assay the target is T2, SPIC (Homo sapiens, UniProt Q8N5J4 1-248).
T2 sequence: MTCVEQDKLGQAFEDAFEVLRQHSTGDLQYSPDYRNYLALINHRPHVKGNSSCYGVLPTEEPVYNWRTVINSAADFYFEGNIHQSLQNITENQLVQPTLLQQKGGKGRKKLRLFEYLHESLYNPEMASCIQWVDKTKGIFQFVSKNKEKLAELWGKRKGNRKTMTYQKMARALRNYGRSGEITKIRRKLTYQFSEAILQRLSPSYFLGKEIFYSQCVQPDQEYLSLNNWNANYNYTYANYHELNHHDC
The following applies: protein: recombinant; tags: N-terminal GST; dsDNA, one strand shown. In a few lines:
as §1

Another assay has as its target ELF4 (Homo sapiens, UniProt Q99607 1-663). The following applies: protein: recombinant; tags: N-terminal GST; dsDNA, one strand shown. In a few lines:
as §1

The target of the next assay is T3, ELK4 (Homo sapiens, UniProt P28324-2 1-405).
T3 sequence: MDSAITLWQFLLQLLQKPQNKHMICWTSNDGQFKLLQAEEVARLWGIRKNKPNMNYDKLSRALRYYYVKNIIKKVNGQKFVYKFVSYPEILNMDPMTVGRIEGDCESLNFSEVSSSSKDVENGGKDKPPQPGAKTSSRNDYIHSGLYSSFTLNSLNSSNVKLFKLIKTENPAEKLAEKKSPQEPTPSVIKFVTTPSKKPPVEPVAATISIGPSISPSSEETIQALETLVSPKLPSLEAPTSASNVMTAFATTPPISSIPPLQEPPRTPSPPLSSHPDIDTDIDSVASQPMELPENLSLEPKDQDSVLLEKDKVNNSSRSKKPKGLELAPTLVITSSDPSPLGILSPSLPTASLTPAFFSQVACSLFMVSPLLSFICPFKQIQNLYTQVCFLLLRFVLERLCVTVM
The note with it: protein: recombinant; tags: N-terminal GST; dsDNA, one strand shown. The method, boiled down: as §1

A further assay has as its target T4, ETV2 (Homo sapiens, UniProt O00321 1-342).
T4 sequence: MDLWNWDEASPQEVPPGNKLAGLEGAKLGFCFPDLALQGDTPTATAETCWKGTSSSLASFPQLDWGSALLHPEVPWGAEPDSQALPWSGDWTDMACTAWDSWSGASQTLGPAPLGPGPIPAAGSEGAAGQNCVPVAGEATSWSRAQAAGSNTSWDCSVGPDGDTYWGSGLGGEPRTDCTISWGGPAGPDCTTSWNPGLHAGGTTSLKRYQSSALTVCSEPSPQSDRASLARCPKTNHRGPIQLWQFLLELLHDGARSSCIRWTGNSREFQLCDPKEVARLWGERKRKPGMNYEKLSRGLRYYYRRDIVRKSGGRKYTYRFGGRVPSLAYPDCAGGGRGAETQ
The following applies: protein: recombinant; tags: N-terminal GST; dsDNA, one strand shown. In a few lines:
as §1

Another assay addresses T5, ELF3 (Homo sapiens, UniProt P78545 1-371).
T5 sequence: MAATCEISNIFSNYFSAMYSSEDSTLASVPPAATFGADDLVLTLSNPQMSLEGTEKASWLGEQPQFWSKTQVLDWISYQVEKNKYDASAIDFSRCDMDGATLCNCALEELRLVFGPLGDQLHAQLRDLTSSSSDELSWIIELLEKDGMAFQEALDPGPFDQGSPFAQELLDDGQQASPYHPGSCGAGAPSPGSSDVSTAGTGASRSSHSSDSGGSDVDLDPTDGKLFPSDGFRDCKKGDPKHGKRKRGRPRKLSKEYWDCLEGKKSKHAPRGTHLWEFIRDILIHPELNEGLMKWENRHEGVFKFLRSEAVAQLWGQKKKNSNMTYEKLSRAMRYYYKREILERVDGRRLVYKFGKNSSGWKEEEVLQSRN
The note with it: protein: recombinant; tags: N-terminal GST; dsDNA, one strand shown. In a few lines: as §1

A further assay addresses CRX (Homo sapiens, UniProt O43186 1-299). The note with it: protein: recombinant; tags: N-terminal GST; dsDNA, one strand shown. In a few lines: as §1
For the next assay, the target named is ETV1 (Homo sapiens, UniProt P50549 1-477). The following applies: protein: recombinant; tags: N-terminal GST; dsDNA, one strand shown. The method, boiled down: as §1
Another assay deals with T6, ERF (Homo sapiens, UniProt P50548 1-548).
T6 sequence: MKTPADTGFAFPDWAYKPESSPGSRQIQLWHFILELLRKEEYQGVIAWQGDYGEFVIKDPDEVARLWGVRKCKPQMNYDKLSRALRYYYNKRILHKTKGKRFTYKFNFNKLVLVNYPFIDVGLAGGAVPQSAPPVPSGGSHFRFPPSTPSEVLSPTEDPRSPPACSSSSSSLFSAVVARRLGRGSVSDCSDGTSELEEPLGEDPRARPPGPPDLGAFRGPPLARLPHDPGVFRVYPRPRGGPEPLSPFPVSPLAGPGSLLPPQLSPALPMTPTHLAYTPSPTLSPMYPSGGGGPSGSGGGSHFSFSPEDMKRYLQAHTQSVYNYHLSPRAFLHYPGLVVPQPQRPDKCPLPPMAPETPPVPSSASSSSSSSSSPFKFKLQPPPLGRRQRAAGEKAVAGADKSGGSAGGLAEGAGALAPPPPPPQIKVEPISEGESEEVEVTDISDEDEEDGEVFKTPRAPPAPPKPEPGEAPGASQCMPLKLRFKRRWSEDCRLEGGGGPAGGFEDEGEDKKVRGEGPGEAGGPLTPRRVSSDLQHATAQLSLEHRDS
The note with it: protein: recombinant; tags: N-terminal GST; dsDNA, one strand shown. In a few lines: as §1

In the next assay the target is T7, ETV3L (Homo sapiens, UniProt Q6ZN32 1-361).
T7 sequence: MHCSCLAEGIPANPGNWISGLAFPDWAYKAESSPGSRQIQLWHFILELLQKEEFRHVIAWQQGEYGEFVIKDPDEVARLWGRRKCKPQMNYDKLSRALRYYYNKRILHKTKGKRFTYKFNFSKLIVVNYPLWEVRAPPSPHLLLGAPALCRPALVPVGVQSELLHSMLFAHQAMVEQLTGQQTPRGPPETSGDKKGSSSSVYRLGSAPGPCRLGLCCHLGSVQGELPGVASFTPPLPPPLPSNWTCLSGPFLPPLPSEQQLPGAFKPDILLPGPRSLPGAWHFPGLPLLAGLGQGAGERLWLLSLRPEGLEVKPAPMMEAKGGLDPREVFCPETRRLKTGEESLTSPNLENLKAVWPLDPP
The following applies: protein: recombinant; tags: N-terminal GST; dsDNA, one strand shown. The method, boiled down:
as §1

The next assay concerns the target T8, ETS2 (Homo sapiens, UniProt P15036 1-469).
T8 sequence: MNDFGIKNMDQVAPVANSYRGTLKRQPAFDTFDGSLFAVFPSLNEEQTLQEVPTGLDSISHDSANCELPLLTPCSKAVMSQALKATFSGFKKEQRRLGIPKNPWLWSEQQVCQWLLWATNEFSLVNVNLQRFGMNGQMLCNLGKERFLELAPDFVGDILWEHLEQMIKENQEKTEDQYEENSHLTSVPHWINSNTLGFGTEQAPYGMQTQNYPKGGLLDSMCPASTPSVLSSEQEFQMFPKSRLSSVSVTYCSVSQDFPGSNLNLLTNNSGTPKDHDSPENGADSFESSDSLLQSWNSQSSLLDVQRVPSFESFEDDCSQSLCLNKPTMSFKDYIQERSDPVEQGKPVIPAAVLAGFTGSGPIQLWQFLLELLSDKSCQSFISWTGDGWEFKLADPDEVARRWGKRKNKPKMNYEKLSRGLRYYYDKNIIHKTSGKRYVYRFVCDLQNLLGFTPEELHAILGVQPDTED
The note with it: protein: recombinant; tags: N-terminal GST; dsDNA, one strand shown. The method, boiled down:
as §1

For the next assay, the target named is T9, SPDEF (Homo sapiens, UniProt O95238 1-335).
T9 sequence: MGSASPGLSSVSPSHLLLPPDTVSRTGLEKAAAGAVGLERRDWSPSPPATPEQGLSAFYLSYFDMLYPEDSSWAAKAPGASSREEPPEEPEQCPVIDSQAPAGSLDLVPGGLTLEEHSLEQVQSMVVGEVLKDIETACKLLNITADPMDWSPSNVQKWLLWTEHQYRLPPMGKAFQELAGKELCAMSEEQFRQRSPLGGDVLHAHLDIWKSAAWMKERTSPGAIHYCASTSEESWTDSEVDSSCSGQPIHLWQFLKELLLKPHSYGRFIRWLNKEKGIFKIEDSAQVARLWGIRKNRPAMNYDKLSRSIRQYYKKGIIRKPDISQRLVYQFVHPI
The note with it: protein: recombinant; tags: N-terminal GST; dsDNA, one strand shown. In a few lines: as §1

In a further assay the target is T10, ETV7 (Homo sapiens, UniProt Q9Y603 1-341).
T10 sequence: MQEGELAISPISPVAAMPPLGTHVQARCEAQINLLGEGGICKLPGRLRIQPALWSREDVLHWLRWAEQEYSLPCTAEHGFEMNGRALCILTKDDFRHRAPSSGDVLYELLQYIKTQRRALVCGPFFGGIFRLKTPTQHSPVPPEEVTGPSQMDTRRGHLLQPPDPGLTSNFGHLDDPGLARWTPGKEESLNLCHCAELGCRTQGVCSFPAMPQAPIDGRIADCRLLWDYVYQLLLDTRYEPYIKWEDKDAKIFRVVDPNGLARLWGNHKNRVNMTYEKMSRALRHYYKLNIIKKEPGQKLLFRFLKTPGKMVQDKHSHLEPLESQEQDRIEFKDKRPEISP
The note with it: protein: recombinant; tags: N-terminal GST; dsDNA, one strand shown. The method, boiled down: as §1

The target of another assay is T11, ELF5 (Homo sapiens, UniProt Q9UKW6-2 1-255).
T11 sequence: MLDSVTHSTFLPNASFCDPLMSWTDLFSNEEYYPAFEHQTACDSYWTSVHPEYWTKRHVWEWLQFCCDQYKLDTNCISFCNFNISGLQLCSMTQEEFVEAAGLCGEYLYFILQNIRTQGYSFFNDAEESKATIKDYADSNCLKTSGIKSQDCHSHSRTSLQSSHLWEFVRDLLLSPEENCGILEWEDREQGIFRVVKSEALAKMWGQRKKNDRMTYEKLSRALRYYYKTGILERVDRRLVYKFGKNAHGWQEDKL
The note with it: protein: recombinant; tags: N-terminal GST; dsDNA, one strand shown. In a few lines: as §1

Another assay addresses T12, ETV3 (Homo sapiens, UniProt P41162-2 1-143).
T12 sequence: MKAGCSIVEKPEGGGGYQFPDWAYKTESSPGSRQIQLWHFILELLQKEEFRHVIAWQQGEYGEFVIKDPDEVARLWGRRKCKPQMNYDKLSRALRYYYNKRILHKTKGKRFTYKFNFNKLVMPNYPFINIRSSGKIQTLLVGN
The following applies: protein: recombinant; tags: N-terminal GST; dsDNA, one strand shown. The method, boiled down: as §1

The target in the next assay is ETV6 (Homo sapiens, UniProt P41212 1-452). The following applies: protein: recombinant; tags: N-terminal GST; dsDNA, one strand shown. In a few lines: as §1
ETV6, sequence (P41212 whole entry): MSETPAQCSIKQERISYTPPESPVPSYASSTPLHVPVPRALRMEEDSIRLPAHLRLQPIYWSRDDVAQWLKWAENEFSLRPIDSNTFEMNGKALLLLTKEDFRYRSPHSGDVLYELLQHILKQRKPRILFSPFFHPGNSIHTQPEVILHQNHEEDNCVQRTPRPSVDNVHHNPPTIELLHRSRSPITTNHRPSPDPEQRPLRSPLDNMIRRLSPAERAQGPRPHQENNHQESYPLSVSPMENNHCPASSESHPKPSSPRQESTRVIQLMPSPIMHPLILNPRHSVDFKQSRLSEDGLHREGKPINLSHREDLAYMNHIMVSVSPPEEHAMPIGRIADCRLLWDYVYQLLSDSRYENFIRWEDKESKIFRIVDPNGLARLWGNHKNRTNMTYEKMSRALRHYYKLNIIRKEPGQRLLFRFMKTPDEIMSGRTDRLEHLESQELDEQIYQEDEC

CRX, sequence (O43186 whole entry): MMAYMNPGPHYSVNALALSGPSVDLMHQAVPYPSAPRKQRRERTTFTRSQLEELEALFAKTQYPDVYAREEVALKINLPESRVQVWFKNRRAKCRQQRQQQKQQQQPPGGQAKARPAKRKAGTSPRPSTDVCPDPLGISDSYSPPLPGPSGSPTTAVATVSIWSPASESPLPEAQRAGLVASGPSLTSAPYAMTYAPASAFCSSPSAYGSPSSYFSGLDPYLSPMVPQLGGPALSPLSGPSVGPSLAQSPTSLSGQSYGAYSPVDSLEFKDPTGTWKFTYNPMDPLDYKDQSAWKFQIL
HSF1, sequence (Q00613 whole entry): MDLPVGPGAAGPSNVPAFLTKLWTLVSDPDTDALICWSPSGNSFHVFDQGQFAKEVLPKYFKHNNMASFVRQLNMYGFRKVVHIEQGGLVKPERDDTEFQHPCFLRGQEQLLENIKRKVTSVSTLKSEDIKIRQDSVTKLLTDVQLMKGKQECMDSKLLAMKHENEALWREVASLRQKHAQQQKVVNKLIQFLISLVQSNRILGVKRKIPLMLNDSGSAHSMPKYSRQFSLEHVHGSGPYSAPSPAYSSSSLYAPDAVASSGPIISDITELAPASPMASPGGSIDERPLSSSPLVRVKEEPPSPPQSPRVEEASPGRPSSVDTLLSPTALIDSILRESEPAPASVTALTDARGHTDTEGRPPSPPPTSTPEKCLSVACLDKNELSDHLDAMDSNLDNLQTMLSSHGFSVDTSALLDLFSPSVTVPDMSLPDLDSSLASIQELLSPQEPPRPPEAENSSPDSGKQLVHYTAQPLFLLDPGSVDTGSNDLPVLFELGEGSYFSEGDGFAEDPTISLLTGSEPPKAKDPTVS
ETV5, sequence (P41161 whole entry): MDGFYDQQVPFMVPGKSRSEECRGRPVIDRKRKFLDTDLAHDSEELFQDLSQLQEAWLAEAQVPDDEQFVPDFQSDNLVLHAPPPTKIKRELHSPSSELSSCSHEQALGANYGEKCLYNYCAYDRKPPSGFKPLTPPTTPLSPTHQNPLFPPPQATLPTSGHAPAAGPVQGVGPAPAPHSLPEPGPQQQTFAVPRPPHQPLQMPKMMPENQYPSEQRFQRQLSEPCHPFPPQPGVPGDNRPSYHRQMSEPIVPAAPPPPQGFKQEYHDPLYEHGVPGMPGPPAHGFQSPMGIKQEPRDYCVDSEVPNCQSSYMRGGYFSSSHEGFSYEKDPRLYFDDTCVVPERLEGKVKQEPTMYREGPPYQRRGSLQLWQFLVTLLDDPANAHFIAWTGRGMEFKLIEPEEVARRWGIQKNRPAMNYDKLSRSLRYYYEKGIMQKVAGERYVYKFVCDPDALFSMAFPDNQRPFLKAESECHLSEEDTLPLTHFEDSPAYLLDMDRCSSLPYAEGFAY
ELF4, sequence (Q99607 whole entry): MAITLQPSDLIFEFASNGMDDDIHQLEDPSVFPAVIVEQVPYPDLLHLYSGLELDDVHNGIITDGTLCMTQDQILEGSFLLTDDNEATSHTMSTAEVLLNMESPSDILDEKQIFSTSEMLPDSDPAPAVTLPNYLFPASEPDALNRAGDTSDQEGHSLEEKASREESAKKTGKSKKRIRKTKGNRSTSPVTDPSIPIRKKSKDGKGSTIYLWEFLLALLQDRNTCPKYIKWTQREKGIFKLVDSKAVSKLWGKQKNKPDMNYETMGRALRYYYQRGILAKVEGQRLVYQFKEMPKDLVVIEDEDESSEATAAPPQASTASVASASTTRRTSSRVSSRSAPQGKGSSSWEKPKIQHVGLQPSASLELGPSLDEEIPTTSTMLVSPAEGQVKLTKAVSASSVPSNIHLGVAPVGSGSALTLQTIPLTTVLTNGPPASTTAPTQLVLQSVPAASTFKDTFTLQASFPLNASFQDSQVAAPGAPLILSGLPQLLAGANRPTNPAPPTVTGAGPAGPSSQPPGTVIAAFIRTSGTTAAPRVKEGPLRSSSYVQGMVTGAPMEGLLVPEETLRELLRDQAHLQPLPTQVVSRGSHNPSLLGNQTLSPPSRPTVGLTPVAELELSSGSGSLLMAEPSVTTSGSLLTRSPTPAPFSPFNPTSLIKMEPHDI
ETV1, sequence (P50549 whole entry): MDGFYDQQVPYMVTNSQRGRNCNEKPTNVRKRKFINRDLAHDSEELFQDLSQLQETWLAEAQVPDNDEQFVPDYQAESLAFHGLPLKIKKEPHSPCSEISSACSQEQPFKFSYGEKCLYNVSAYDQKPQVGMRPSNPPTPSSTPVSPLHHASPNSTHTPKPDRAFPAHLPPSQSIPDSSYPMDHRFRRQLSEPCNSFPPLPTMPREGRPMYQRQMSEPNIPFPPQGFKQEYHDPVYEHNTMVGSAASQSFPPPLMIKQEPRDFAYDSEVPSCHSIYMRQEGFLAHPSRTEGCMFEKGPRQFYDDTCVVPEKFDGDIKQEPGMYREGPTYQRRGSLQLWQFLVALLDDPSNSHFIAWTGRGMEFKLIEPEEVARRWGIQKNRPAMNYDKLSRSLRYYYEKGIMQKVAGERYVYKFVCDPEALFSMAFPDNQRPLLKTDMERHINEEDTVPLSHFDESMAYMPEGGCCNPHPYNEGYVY

For the sequence GATCTC, the binding signal with FEV was 1.2 fold enrichment (6-mer frequency, TF over GST control); with ETV5, 1.27 fold enrichment (6-mer frequency, TF over GST control); with HSF1 it was 1.42 fold enrichment (6-mer frequency, TF over GST control); with SPIC, 1.26 fold enrichment (6-mer frequency, TF over GST control); in the assay with ELF4, 1.3 fold enrichment (6-mer frequency, TF over GST control); with ELK4, 1.22 fold enrichment (6-mer frequency, TF over GST control). Moreover, the binding signal with ETV2 is 1.3 fold enrichment (6-mer frequency, TF over GST control); with ELF3, 1.23 fold enrichment (6-mer frequency, TF over GST control); in the assay with CRX it was 1.46 fold enrichment (6-mer frequency, TF over GST control); with ETV1 it was 1.35 fold enrichment (6-mer frequency, TF over GST control); with ERF, 1.22 fold enrichment (6-mer frequency, TF over GST control); with ETV3L, 1.25 fold enrichment (6-mer frequency, TF over GST control). The binding signal with ETS2 is 1.31 fold enrichment (6-mer frequency, TF over GST control); with SPDEF, 1.42 fold enrichment (6-mer frequency, TF over GST control); in the assay with ETV7, 1.29 fold enrichment (6-mer frequency, TF over GST control); with ELF5 it was 1.21 fold enrichment (6-mer frequency, TF over GST control); with ETV3, 1.29 fold enrichment (6-mer frequency, TF over GST control); in the assay with ETV6 it was 1.15 fold enrichment (6-mer frequency, TF over GST control).
